Source: PubChem BioAssay (several laboratories)
Most compounds without a hit are left out; they make up all but 3.2% or so of the library.
Y pestis TopoI = Yersinia pestis topoisomerase I inhibitors, primary screen, biochemical, cleavage product accumulation, plate reader, single point. DNA topoisomerase I (Yersinia pestis CO92). Y. pestis Topo-I cleavage product accumulation. activity, % at 10 µM. 360,000 compounds, 0.064% hits. AID 504884, 2011; in the data active = activity above about 50%, passing the limit was not always enough
PrPC TRFRET = inhibitors of human cell surface prion protein PrPC, primary screen, cell-based, TR-FRET | 370,000 compounds, 0.43% hits | AID 720596, 2013 | TR-FRET read-out | inhibition, % at 13.8 µM | Major prion protein (Homo sapiens), P04156; in the data active = inhibition above about 24%; also: 0% = median of the test wells and 100% = reference compound wells
GDH-TPI inh = GDH-TPI coupling enzyme inhibitors, primary screen, artefact control for M. tuberculosis FBA inhibitor project, biochemical, absorbance, full deck | GDH-TPI coupled enzyme counterscreen, NADH absorbance | inhibition, % at 4.8 µM | 360,000 compounds, 1.2% hits | AID 588335, 2011; in the data active = inhibition above about 30%;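 also: 0% = DMSO wells and 100% = wells lacking the enzyme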
FBA Mtb inh = Mtb FBA enzyme inhibitors, primary screen, biochemical, fluorescence, strain H37Rv | Fructose-bisphosphate aldolase (Mycobacterium tuberculosis (strain ATCC 25618 / H37Rv)), … | purified M. tuberculosis FBA, fluorescence read-out | inhibition, % at 1 µM | 360,000 compounds, 2.3% hits | AID 588726, 2011; in the data active = inhibition above about 27%;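 also: 0% = vehicle and 100% = reference inhibitor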
Target sequence (P9WQA3 whole entry, looked up): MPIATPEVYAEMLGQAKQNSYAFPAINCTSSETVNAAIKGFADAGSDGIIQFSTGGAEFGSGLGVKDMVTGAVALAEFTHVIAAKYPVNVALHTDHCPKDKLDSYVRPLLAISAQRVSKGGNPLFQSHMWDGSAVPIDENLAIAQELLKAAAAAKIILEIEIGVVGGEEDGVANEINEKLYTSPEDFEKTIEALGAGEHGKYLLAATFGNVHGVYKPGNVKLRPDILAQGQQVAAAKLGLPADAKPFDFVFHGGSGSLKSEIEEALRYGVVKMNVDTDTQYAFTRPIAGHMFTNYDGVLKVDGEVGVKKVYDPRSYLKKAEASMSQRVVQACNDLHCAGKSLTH
TcdB GH inh = TcdB glycohydrolase inhibitors, primary screen, biochemical, single point, plate reader; 350,000 compounds, 0.24% hits; Toxin B (Clostridioides difficile), P18177; TcdB glycohydrolase enzymatic assay; AID 652162, 2013; inhibition, % at 9.99 µM; in the data active = inhibition above about 10%
An asterisk follows results filed as active.

Screening c1csc(-c2ccc3ccccc3n2)c1 returned Y pestis TopoI -4, PrPC TRFRET -11, GDH-TPI inh 11 and FBA Mtb inh 25.
COCCCNC(=S)N/N=C/c1ccc(O)cc1O was read as Y pestis TopoI -10, PrPC TRFRET 5, GDH-TPI inh 33*, FBA Mtb inh 2 and TcdB GH inh 1.
`O=C1c2cc(O)c(O)cc2OC(c2ccc(O)c(O)c2)C1O` (stereo unspecified) gave Y pestis TopoI 1, PrPC TRFRET 1, GDH-TPI inh 32*, FBA Mtb inh -6 and TcdB GH inh 0.
For COc1ccc(NC(=O)Nc2ccc3c(c2)C(=O)N([C@@H](C)CO)C[C@@H](C)[C@H](CN(C)S(=O)(=O)c2ccc(C)cc2)OCCCC[C@@H](C)O3)cc1 the results were TcdB GH inh -3.
CCCC(=O)Nc1ccc(C(=O)NNC(=S)NC(=O)c2cccs2)cc1 was read as Y pestis TopoI 0, PrPC TRFRET -4, GDH-TPI inh 28 and FBA Mtb inh 0.
For C[C@@H]1CN([C@H](C)CO)C(=O)c2cc(NC(=O)C3CCCCC3)ccc2O[C@@H](C)CCCCO[C@@H]1CN(C)S(=O)(=O)c1ccc(Cl)cc1 the results were TcdB GH inh 1.
`C[C@@H]1CN([C@@H](C)CO)S(=O)(=O)c2ccc(C3=CCCCC3)cc2O[C@@H]1CN(C)C(=O)c1ccncc1` gave TcdB GH inh 0.
For COc1ccccc1C=NNc1nc(C)cc(=O)[nH]1 the results were Y pestis TopoI 13, PrPC TRFRET -2, GDH-TPI inh 37*, FBA Mtb inh 0 and TcdB GH inh 0.
`Cc1onc(-c2ccccc2Cl)c1C(=O)Nc1cccc(-c2nc3ncccn3c2C)c1` gave Y pestis TopoI 5, PrPC TRFRET -1, GDH-TPI inh 26 and FBA Mtb inh 175*.
O=C(O)c1ccc(N=c2oc3cc(O)ccc3cc2C(=O)NCc2ccccc2)cc1 was read as Y pestis TopoI -2, PrPC TRFRET -13, GDH-TPI inh 13, FBA Mtb inh active and TcdB GH inh 8.
`CCOC(=O)C(=O)NNc1ccc(Cl)cc1` gave Y pestis TopoI -1, PrPC TRFRET 9, GDH-TPI inh -2, FBA Mtb inh -3 and TcdB GH inh 47*.
Screening O=[N+]([O-])c1ccc(/C=C/c2ccc3ccccc3n2)cc1 returned Y pestis TopoI 0, PrPC TRFRET -4, GDH-TPI inh -1, FBA Mtb inh -1 and TcdB GH inh 10*.
CCn1c(=NC(=O)c2cccc(N3C(=O)CCC3=O)c2)sc2c(C)ccc(OC)c21 was read as Y pestis TopoI 6, PrPC TRFRET -3, GDH-TPI inh 38*, FBA Mtb inh 6 and TcdB GH inh 2.
CCn1cc(/C=C(\NC(=O)c2ccccc2)C(=O)NCCCn2ccnc2)c2ccccc21 was read as Y pestis TopoI -3, PrPC TRFRET -3, GDH-TPI inh 45*, FBA Mtb inh 0 and TcdB GH inh -7.
`CCOC(=O)c1cc2ccc(OC(=O)c3ccco3)cc2oc1=O` gave Y pestis TopoI 7, PrPC TRFRET -2, GDH-TPI inh 9 and FBA Mtb inh active.
Screening O=C(Cc1ccncc1)N1CC[C@@H]2[C@H]1c1cc(-c3ccccc3F)ccc1N[C@@H]2CO returned TcdB GH inh 1.
`CS(=O)(=O)Nc1cccc(C2=NN(C(=O)c3ccccc3)C(c3cccs3)C2)c1` (stereo unspecified) gave Y pestis TopoI 4, PrPC TRFRET 2, GDH-TPI inh -4, FBA Mtb inh 4 and TcdB GH inh 13*.
Screening C#CCn1cc2c(c1-c1ccccc1)c(=O)n(C)c(=O)n2C returned Y pestis TopoI -5, PrPC TRFRET 11, GDH-TPI inh -1, FBA Mtb inh 4 and TcdB GH inh 1.
`N#Cc1c(C(F)(F)F)cc(-c2ccc(Cl)cc2)[nH]c1=O` gave Y pestis TopoI 3, PrPC TRFRET -1, GDH-TPI inh 4 and FBA Mtb inh 177*.
Screening N#C[C@@H]1[C@H](c2ccccc2C2=CCCCC2)[C@@H](CO)N1C(=O)NC1CCCCC1 returned TcdB GH inh 0.
`N#Cc1nc(-c2cccs2)oc1NCc1ccco1` gave Y pestis TopoI -2, PrPC TRFRET -2, GDH-TPI inh 20 and FBA Mtb inh active.
CNC[C@H]1OCCCC[C@H](C)Oc2ccc(NC(=O)Nc3ccc(F)cc3)cc2C(=O)N([C@H](C)CO)C[C@@H]1C was read as TcdB GH inh 1.
For CCC(=O)N1[C@H](CO)[C@H]2c3ccccc3N(C(=O)c3ccncc3)C[C@H]21 the results were TcdB GH inh -1.
CC(C)C#Cc1cnc2c(c1)C(=O)N([C@H](C)CO)C[C@@H](C)[C@@H](CN(C)S(=O)(=O)c1cn(C)cn1)O2 was read as TcdB GH inh 0.
Screening O=C(c1ccc2c(c1)N(Cc1ccccc1F)C(=O)c1ccccc1S2)N1CCOCC1 returned PrPC TRFRET 2 and TcdB GH inh 10*.
O=C(Nc1cccc(-c2csc(Nc3ccccc3)n2)c1)c1cc([N+](=O)[O-])cc(C(F)(F)F)c1 was read as Y pestis TopoI -9, PrPC TRFRET -1, GDH-TPI inh 6, FBA Mtb inh 2 and TcdB GH inh 0.
`N#C/C(=C(/O)c1ccco1)c1nc2ccccc2s1` gave Y pestis TopoI 2, PrPC TRFRET 6, GDH-TPI inh 56*, FBA Mtb inh 4 and TcdB GH inh -2.
`C[C@@H]1CN([C@H](C)CO)S(=O)(=O)c2ccc(C3=CCCCC3)cc2O[C@H]1CN(C)C(=O)C1CCC1` gave TcdB GH inh 1.
Screening Oc1oc(-c2ccccc2)nc1/C=N/c1ccccn1 returned Y pestis TopoI 3, PrPC TRFRET -18, GDH-TPI inh 27, FBA Mtb inh 2 and TcdB GH inh 0.
`COP(=O)(OC)c1nc(-c2ccc([N+](=O)[O-])cc2)oc1N1CCCCC1` gave Y pestis TopoI 4, PrPC TRFRET -36, GDH-TPI inh 8, FBA Mtb inh -3 and TcdB GH inh 0.
Screening Cc1cc(OCc2cc(C(=O)NC3CCC3)no2)cc(C)c1Cl returned Y pestis TopoI 41, GDH-TPI inh 3 and FBA Mtb inh 46*.
`COc1cc(NC(=O)Cc2ccccc2)c(C(=O)O)cc1OC` gave Y pestis TopoI 4, PrPC TRFRET 0, GDH-TPI inh 0, FBA Mtb inh -1 and TcdB GH inh 7.
`C(=Nc1cccc2c(N=Cc3ccco3)cccc12)c1ccco1` gave Y pestis TopoI -19, GDH-TPI inh 4 and FBA Mtb inh 62*.
